# Records with an inconclusive call do not appear. Activity calls are given as the source filed them. The call rests on the fitted dose curve; in most records, active means well fitted cell-killing curve with a large enough effect; inconclusive means small, poorly fitted or top-dose-only effect, or effect the other way; inactive means no such curve, though single readings can be large or run the other way.
# Experiment: Quantitative High-Throughput drug screen in 47 multiple myeloma cell lines against the NCATS MIPE library collection: OPM1_PLB cell viability assay (AID 1918989); further: nearly all actives have a fitted effect of over 40% in size
# Conditions: CellTiter-Glo, 48 h; series mostly up to 45.8 µM; viability (% of control): at the top concentration
# Source text: PI: Beverly A. Mock Ph.D.
# Laboratory of Cancer Biology and Genetics,
# Center for Cancer Research, National Cancer Institute,
# National Institute of Health, Bethesda, Maryland
# Drug resistance and disease progression are common in multiple myeloma (MM) patients, underscoring the need for new therapeutic combinations. […] We hypothesized that effective combinations would reduce MYC expression and enhance p16 activity. […] These preclinical data identify potentially useful drug combinations for evaluation in drug-resistant MM and reveal potential mechanisms of combined drug sensitivity.
# Described herein is the primary MIPE qHTS used to cherrypick compounds. Validated compounds were then further tested for potential synergistic activiy.
# [1] Peat TJ, Gaikwad SM, Dubois W, Gyabaah-Kessie N, Zhang S, Gorjifard S, Phyo Z, Andres M, Hughitt VK, Simpson RM, Miller MA, Girvin AT, Taylor A, Williams D, D'Antonio N, Zhang Y, Rajagopalan A, Flietner E, Wilson K, Zhang X, Shinn P, Klumpp-Thomas C, McKnight C, Itkin Z, Chen L, Kazandijian D, Zhang J, Michalowski AM, Simmons JK, Keats J, Thomas CJ, Mock BA. Drug combinations identified by high-throughput screening promote cell cycle transition and upregulate Smad pathways in myeloma. Cancer Lett. 2023 Aug 1;568:216284. doi: 10.1016/j.canlet.2023.216284. Epub 2023 Jun 24. PMID: 37356470; PMCID: PMC10408729.
# SEQUENCE No. (e.g., 1, 2, 3, etc.); […] (e.g., Cells, Incubation, Reagent, etc.); VALUE and DESCRIPTION.
# 1; Cells; 5 uL; white, solid bottom 1536-well Greiner assay plate.
# 2; Compounds; 23 nL; Kalypsis pin tool (Wako USA) equipped with a 1536-well pin head to transfer to the assay plates.
# 3; Incubation; 48 hours; 37C incubation.
# 4; Reagent;5uL; CellTiter Glo (Promega).
# 5; Detector; 425V; Luminescence; Viewlux PerkinElmer.
# NOTES (numbers refer to Sequence numbers above)
# 1. The cell-based screening methods employed in this study were like those previously published. Briefly, the corresponding myeloma cell lines were screened in 1,536-well plates with 500 cells, 5-uL per well for inhibition of cell viability (assessed by measuring ATP levels with CellTiterGlo).
# 2. NCATS MIPE 4.0 library of approved and investigational drugs were added using the Kalypsis pin tool. Wells treated with DMSO only for 100% viability and media only for 0% viability were used as controls.
# 3. The assay plates were covered and incubated for 48 hours in a 37C, 5% CO2 incubator with controlled humidity.
# 4. After 48 hours, CellTilter-GloTM luminescent substrate mix (Promega) reagent was added to the assay plate and plates we incubated for 5 min at room temperature.
# 5. Signal was measured as median relative luminescence units on a ViewLux (PerkinElmer) multiplate reader.
# [1] Heske CM, Davis MI, Baumgart JT, Wilson K, Gormally MV, Chen L, Zhang X, Ceribelli M, Duveau DY, Guha R, Ferrer M, Arnaldez FI, Ji J, Tran HL, Zhang Y, Mendoza A, Helman LJ, Thomas CJ. Matrix Screen Identifies Synergistic Combination of PARP Inhibitors and Nicotinamide Phosphoribosyltransferase (NAMPT) Inhibitors in Ewing Sarcoma. Clin Cancer Res. 2017 Dec 1;23(23):7301-7311. doi: 10.1158/1078-0432.CCR-17-1121. Epub 2017 Sep 12. PMID: 28899971; PMCID: PMC6636827.
# Potency means the concentration at half of the fitted maximal effect.
Compound,viability (% of control),Potency
CN(C)CCN(C)CCc1ccc(Cl)c(Cl)c1,131% (inactive),–
Cc1cc(SCc2sc(-c3ccc(C(F)(F)F)c(F)c3)nc2C)ccc1OCC(=O)O,–,20.9 µM (active)
Cn1c(CCCC(=O)O)nc2cc(N(CCCl)CCCl)ccc21,140% (inactive),–
Cn1cc(C2=C(c3cn(C4CCN(Cc5ccccn5)CC4)c4ccccc34)C(=O)NC2=O)c2ccccc21,–,16.6 µM (active)
Fc1ccc(C(OCCN2CCN(CCCc3ccccc3)CC2)c2ccc(F)cc2)cc1,–,16.6 µM (active)
C=C(C)[C@H]1Cc2c(ccc3c2O[C@@H]2COc4cc(OC)c(OC)cc4[C@@H]2C3=O)O1,–,7.43 µM (active)
COc1ccc2c(c1OC)CN1CCc3cc4c(cc3C1C2)OCO4 (stereo not drawn),128% (inactive),–
COc1ccc(C(=O)c2c(C)n(CCN3CCOCC3)c3ccccc23)cc1,146% (inactive),–
N[C@@H](Cc1ccc(N(CCCl)CCCl)cc1)C(=O)O,–,13.2 µM (active)
CC(C)CC(N(C)C)C1(c2ccc(Cl)cc2)CCC1 (stereo not drawn),109% (inactive),–
CC1=C2C[C@@H]3[C@@H](CC=C4C[C@@H](O)CC[C@@]43C)[C@@H]2CC[C@]12O[C@H]1C[C@H](C)CN[C@H]1[C@H]2C,–,0.0469 µM (active)
COC[C@H]1OC(=O)c2coc3c2[C@@]1(C)C1=C(C3=O)C2CCC(=O)[C@@]2(C)C[C@H]1OC(C)=O (stereo partly drawn),–,0.833 µM (active)
CC(O)(CS(=O)(=O)c1ccc(F)cc1)C(=O)Nc1ccc(C#N)c(C(F)(F)F)c1 (stereo not drawn),–,3.32 µM (active)
CN1CCN(C(=O)O[C@H]2c3nccnc3C(=O)N2c2ccc(Cl)cn2)CC1,141% (inactive),–
NCC1(CC(=O)O)CCCCC1,139% (inactive),–
C#CCN(C)[C@H](C)Cc1ccccc1,93.6% (inactive),–
O=C(O)C(=O)c1cn(Cc2ccccc2)c2ccc(-c3ccc(OC(F)(F)F)cc3)cc12,123% (inactive),–
O=C1CC[C@@]2(O)[C@H]3Cc4ccc(O)c5c4[C@@]2(CCN3CC2CC2)[C@H]1O5,–,7.43 µM (active)
O=P1(NCCCl)OCCCN1CCCl (stereo not drawn),–,16.6 µM (active)
O=c1[nH]c2ccccc2n1CCCN1CCC(n2c(=O)[nH]c3cc(Cl)ccc32)CC1,141% (inactive),–
CN(C)CCc1ccc(O)cc1,135% (inactive),–
COc1ccc(C(CN(C)C)C2(O)CCCCC2)cc1 (stereo not drawn),89.3% (inactive),–
CNCC(O)c1ccc(O)cc1 (stereo not drawn),128% (inactive),–
COC[C@@H](NC(C)=O)C(=O)NCc1ccccc1,135% (inactive),–
Cc1sc2c(c1C)C(c1ccc(Cl)cc1)=N[C@@H](CC(=O)OC(C)(C)C)c1nnc(C)n1-2,–,0.0743 µM (active)
CNC(=O)N1N=C(c2ccc(N)cc2)c2cc3c(cc2CC1C)OCO3 (stereo not drawn),–,4.69 µM (active)
C[C@@H]1[C@@H](CC(C[C@H]2O[C@@H]3O[C@]4(C)CC[C@@H]5[C@H](C)CC[C@@H]([C@H]2C)[C@@]35OO4)C[S+](=O)([O-])c2ccc(COC(=O)N(C)C)cc2)O[C@@H]2O[C@]3(C)CC[C@H]4[C@H](C)CC[C@@H]1[C@@]24OO3 (stereo partly drawn),–,0.372 µM (active)
C[C@@H]1[C@@H](C(=O)C[C@H]2O[C@@H]3O[C@]4(C)CC[C@@H]5[C@H](C)CC[C@@H]([C@H]2C)[C@@]35OO4)O[C@@H]2O[C@]3(C)CC[C@H]4[C@H](C)CC[C@@H]1[C@@]24OO3,–,0.418 µM (active)
